# Most compounds without a hit are left out; they make up all but 32% or so of the library.
# PostGolgi yeast = phenotypic screen on post-Golgi transport, primary screen. 98,000 tested, 0.9% active. post-Golgi transport phenotypic cell assay. inhibition, % at 10 µM. AID 739, 2007;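 also: yeast cells grown in 1536-well plates; yeast grown about 18 h at 30C before absorbance read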
# CYP2C19 act = human CYP2C19 activators, primary screen, biochemical, luminescence; 96,000 tested, under 10 active; Cytochrome P450 2C19 (Homo sapiens), P33261; AID 1025, 2008; activation factor at 5 µM; recombinant CYP2C19, luciferin-H EGE luminescence; active compounds read high; 0 = fully inhibited enzyme, 1 = untreated enzyme;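 active = activation factor of at least 2 at 5 µM in the primary screen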;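 also: 0 = wells with 2.5 mM tranylcypromine and 1 = vehicle-only wells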
# Target sequence (P33261 whole entry, looked up): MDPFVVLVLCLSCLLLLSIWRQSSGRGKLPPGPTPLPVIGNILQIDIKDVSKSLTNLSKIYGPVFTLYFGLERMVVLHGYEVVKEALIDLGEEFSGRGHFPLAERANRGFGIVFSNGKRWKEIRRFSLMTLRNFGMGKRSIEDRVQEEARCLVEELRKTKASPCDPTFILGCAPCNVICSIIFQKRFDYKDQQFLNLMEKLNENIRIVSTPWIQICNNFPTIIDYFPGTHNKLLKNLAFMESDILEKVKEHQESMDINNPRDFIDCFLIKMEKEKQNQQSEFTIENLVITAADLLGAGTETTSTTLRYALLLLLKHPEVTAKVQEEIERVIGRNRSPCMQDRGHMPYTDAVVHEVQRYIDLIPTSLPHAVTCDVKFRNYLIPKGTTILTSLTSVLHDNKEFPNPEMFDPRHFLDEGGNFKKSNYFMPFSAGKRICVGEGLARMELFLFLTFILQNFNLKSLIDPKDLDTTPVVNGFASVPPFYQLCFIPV
# CYP2C9 act = human CYP2C9 activators, primary screen, biochemical, luminescence; Cytochrome P450 2C9 (Homo sapiens), P11712; recombinant CYP2C9, luciferin-H conversion; active compounds read high; factor 1 = untreated enzyme, 0 = blocked; activation factor at 5 µM; 96,000 tested, 1.4% active; AID 1024, 2008;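 active = activation factor of 2 or more for CYP2C9 at a 5 µM dose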;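 also: 0 = sulfaphenazole-blocked wells and 1 = vehicle-only wells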
# CYP2C19 inhib = blockers of cytochrome P450 2C19 activity – biochemical, luminescence, ADME assay, primary screen; P33261; CYP2C19 Supersomes, luciferin-H EGE luminescence, 30 min; inhibition, % at 5 µM; 96,000 tested, 21% active; AID 778, 2007;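 active = CYP2C19 inhibition above a set limit at 5 µM in the primary screen, cut at about 50% in these data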;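 also: plate controls were negative control wells for no effect and 2.5 mM tranylcypromine positive control for full effect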
# PostGolgi ctrl = growth inhibition of yeast control strain, primary screen, counter-screen for post-Golgi transport modulator project; efflux-deficient yeast background strain, growth absorbance A615, 16 h; 98,000 tested, 5% active; inhibition, % at 10 µM
# CYP2C9 inhib = blockers of cytochrome P450 2C9 activity – biochemical, luminescence, ADME assay, primary screen; 96,000 tested, 20% active; P11712; AID 777, 2007; inhibition, % at 5 µM; CYP2C9 Supersomes, luciferin-H conversion;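 active = blocking of liver enzyme CYP2C9 beyond about 50% at 5 µM, limit read from the data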
# An asterisk follows results filed as active; . = no result given. Rule as the data show it, unless noted: active = inhibition above about 30%; inactive = the rest.
SMILES,PostGolgi yeast,CYP2C19 act,CYP2C9 act,CYP2C19 inhib,PostGolgi ctrl,CYP2C9 inhib
Cc1cccc(C)c1OC1(c2ccccc2)OC(=O)c2ccccc21 (stereo not drawn),-13.6,0.2,0.3,81.5*,15.4,69.2*
CCOC(=O)Cn1cc(C(=O)c2cccs2)c2ccccc21,-5.2,0,0.1,96.8*,5.6,94.5*
CC1(C)CC(=O)C2=C(C1)OC(N)=C(C#N)C2C1CC=CCC1 (stereo not drawn),-8.1,.,.,.,8.0,.
Cc1[nH]c(C(=O)O)c(C)c1C(=O)OC(C)C,0.8,1.1,1,-14.3,6.2,-4.7
COc1ccc(NC(=S)N(CCc2nc3cc(C)c(C)cc3[nH]2)Cc2cccnc2)cc1,4.7,0.8,0.6,23.6,2.5,44.9
CCC(Sc1nc2ccccc2c(=O)n1CC1CCCO1)C(=O)NCc1cccnc1 (stereo not drawn),-1.9,0.9,0.2,12.6,2.7,76.0*
CCN(CC)S(=O)(=O)c1ccc2c(c1)nc(SCn1nnc3ccccc3c1=O)n2CC,-1.1,0.8,0.3,19.8,3.9,68.1*
O=C(c1ccccc1F)N1CCN(c2ncccn2)CC1,5.0,0.6,0.7,36.1,-0.8,30.7
CCN1CCN(CC(=O)NC2CCCC2)C(=O)C1=O,-7.6,1,0.9,1.0,18.9,6.7
Cc1cc(C(=O)CSc2nnc(-c3ccc(OC(F)F)cc3)o2)c(C)n1Cc1cccs1,-1.4,0.7,0.8,31.3,-4.3,24.4
O=C(NCc1ccccc1)c1ccc(OC2CSC2)cc1,-4.8,0.9,1,7.1,32.1*,3.6
CCOc1ccccc1-c1nc(-c2cc3ccccc3nc2OC)no1,16.6,0.9,1,6.0,20.1,-0.1
CCn1c(SCC(=O)NCc2ccco2)nnc1-c1cccs1,-3.1,0.7,0.6,34.1,-5.2,36.2
COc1ccc(S(=O)(=O)c2ccc(OC)c(OC)c2)cc1OC,-2.6,0.2,1.6,79.1*,9.3,-63.2
COCCNC(=O)CSc1nc(-c2ccc(OC)c(OC)c2)cc(C(F)(F)F)n1,-10.0,0.6,0.4,35.5,9.4,60.5*
NC(=O)c1ccsc1NC(=O)CSc1nc2ccccc2c(=O)n1CCCO,-4.9,0.6,0.4,44.4,-2.5,58.5*
Nc1nc(CN2CCN(c3ccccn3)CC2)nc(Nc2ccc(Cl)cc2)n1,14.8,0.5,0.3,46.3,3.5,68.5*
O=C(C1CCCN(S(=O)(=O)c2cccc3cccnc23)C1)N1CCc2ccccc21 (stereo not drawn),4.5,0.7,1.3,29.4,18.1,-29.4
CC(C)CC(=O)c1c[nH]c(C(=O)NCc2cccs2)c1,-2.6,0.9,0.8,11.0,10.1,20.0
Cc1ccc(S(=O)(=O)N(Cc2nccn2C)C(C)C)cc1,5.5,0.8,0.9,18.8,-5.3,6.7
COc1ccc(S(=O)(=O)N2CCN(C(=O)NC3CCCCC3)CC2)cc1OC,0.5,0.9,1.5,5.3,4.8,-54.7
Cc1ccc(/C=C/C(=O)O)cc1S(=O)(=O)NCCCC(=O)O,-6.0,0.8,1.1,18.4,4.8,-6.7
CC1(C)C(=O)C2(C(=O)NCc3ccccc3)CCC1C2 (stereo not drawn),5.5,0.3,0.9,69.8*,-0.1,8.1
Cc1nnc(SCC(=O)Nc2ccccc2)[nH]c1=O,-23.6,0.7,0.8,32.5,-2.2,23.9
Cc1cccc(CN2CCC(CNC(=O)CCNC(=O)Cn3ccc4ccccc4c3=O)CC2)c1,-0.3,1,0.6,-3.3,-2.6,39.3
SMILES,PostGolgi yeast,CYP2C19 act,CYP2C9 act,CYP2C19 inhib,PostGolgi ctrl,CYP2C9 inhib
CC(=O)Oc1ccc(CCC(C)OC(C)=O)cc1 (stereo not drawn),-6.3,0.9,1,10.2,-0.9,3.9
COc1ccc(S(=O)(=O)N(C)CC(=O)NCCC2=CCCCC2)cc1,4.9,0.7,2.4*,32.4,3.1,-135.5
Nc1nc2n(n1)C(c1ccccc1Cl)CC(c1ccc(F)cc1)N2 (stereo not drawn),-1.1,0.3,0.8,73.0*,15.7,16.9
CC(C)(C)NC(=O)CSc1nncn1-c1ccccc1,4.3,0.5,0.9,49.9,1.9,10.4
O=C(c1sc2ccccc2c1Cl)N1CCN(c2ccc(F)cc2)CC1,6.6,0.2,2.3*,81.7*,45.0*,-125.7
CC(OC(=O)c1nsc(Cl)c1Cl)C(=O)NCc1cccs1 (stereo not drawn),-8.6,0.8,0.7,20.4,0.0,33.7
COCCn1nnnc1C(C(C)C)N1CCN(C(=O)c2ccco2)CC1 (stereo not drawn),0.8,1,1.1,4.4,1.2,-9.6
CCOc1ccc(N(CC(=O)NC(C)(C)C)S(=O)(=O)c2c(C)noc2C)cc1,-1.4,0.5,0.6,50.4*,10.9,42.1
O=C(CCCNS(=O)(=O)c1ccccc1)NCc1ccco1,22.5,1.1,1.2,-13.1,13.6,-17.7
Cc1cccc(S(=O)(=O)NCCC(=O)OC(C)C(=O)NC(=O)NC2CCCCC2)c1 (stereo not drawn),-3.8,0.9,0.4,13.9,-9.6,56.3*
Cc1cc2oc(=O)cc(CN3CCCCC3C)c2c(C)c1Cl (stereo not drawn),14.9,0.4,0.9,55.6*,14.8,11.0
CC(=O)C1=C(O)C(=O)N(CCc2c[nH]c3ccccc23)C1c1cccc(O)c1 (stereo not drawn),-5.7,1,0.5,0.7,2.8,45.8
CNc1cc(CSC)nc(SCc2ccc(Cl)c(Cl)c2)n1,27.4,0.7,0.6,25.2,35.0*,40.9
Cc1cc(C)n(CCOc2ccc(Cl)cc2Cl)n1,10.5,0,1.1,96.8*,35.0*,-7.3
CCCCNc1ncnc2c1cnn2-c1ccccc1,5.2,0.1,0,88.8*,14.6,99.1*
Cc1csc2nc(CNS(=O)(=O)N(C)C)cn12,-2.2,1,1,3.4,5.7,2.0
COc1ccc(-c2nc3c(n2O)CCCC3=O)cc1OC,-6.4,1.1,1.1,-5.2,-0.8,-6.9
O=C(CSc1nnc(Cc2cccs2)n1-c1ccccc1)NCc1ccc2c(c1)OCO2,1.1,0.8,0.4,19.6,6.8,59.0*
O=C(CSc1nc2ccccc2n1-c1ccccc1)NCC1CCCO1 (stereo not drawn),-2.5,0,0.3,95.8*,5.7,71.5*
CCCCS(=O)(=O)NC1=NCN(Cc2ccco2)CN1,1.1,1,0.9,3.2,0.3,9.9
Cc1cc(C(=O)CSc2nnnn2C)c(C)n1CCc1ccc(Cl)cc1,-4.2,0.8,0.9,22.4,-12.4,8.9

# High-throughput results: PubChem, several laboratories
